Where a chain is given by its changes, count along the chain named.

Assay in all cases: HT-SELEX; high values mean tight binding
What all share (conditions): protein: recombinant; vector His6-GST; dsDNA, one strand shown

One assay addresses T1, SALL4 ZFC4 WT (HT-SELEX) (Mus musculus, UniProt Q8BX22 870-940).
T1 sequence: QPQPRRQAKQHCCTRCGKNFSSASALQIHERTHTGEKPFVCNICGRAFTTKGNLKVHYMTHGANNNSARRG
A digest of the protocol:
(§1)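 Recombinant mouse SALL4 zinc finger cluster 4 (residues 870–940, 1 µg), purified, was mixed with library DNA (1.5 µg in the first cycle, 200 ng thereafter) in 100 µl of buffer containing 10 mM Tris–HCl pH 7.5, 50 mM NaCl, poly(dI-dC) and DTT, and left for 10 min at room temperature. Complexes were captured on Ni2+ beads, washed, amplified by PCR and reselected for up to 6 cycles in triplicate, after which MiSeq sequencing and a 6-mer scan followed. Binding signal is the read fraction of each canonical k-mer, given as fold change relative to the starting random library.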

Assay [1] has as its target T2, SALL4 ZFC4 R900W (HT-SELEX) (Mus musculus, UniProt Q8BX22 870-940, R900W).
T2 sequence: T1 sequence with R31W
Put shortly:
as §1

The target in assay [2] is T3, SALL4 ZFC4 G921D (HT-SELEX) (Mus musculus, UniProt Q8BX22 870-940, G921D).
T3 sequence: T1 sequence with G52D
Put shortly:
as §1

Regarding CGTACC, the binding signal with SALL4 ZFC4 WT (HT-SELEX) turned out to be 0.409 ± 0.0203 fold-change vs cycle 0; in assay [1], 0.467 ± 0.0146 fold-change vs cycle 0; in assay [2] it was 0.564 ± 0.0582 fold-change vs cycle 0.

On to TTAGAA, for which the binding signal with SALL4 ZFC4 WT (HT-SELEX) was 1.97 ± 0.0545 fold-change vs cycle 0; in assay [1] it was 2.01 ± 0.0848 fold-change vs cycle 0; in assay [2] it was 1.75 ± 0.166 fold-change vs cycle 0.

For the sequence AGAAAG, the binding signal worked out at 1.31 ± 0.0378 fold-change vs cycle 0 in the assay with SALL4 ZFC4 WT (HT-SELEX), 1.52 ± 0.0945 fold-change vs cycle 0 in assay [1] and 1.36 ± 0.112 fold-change vs cycle 0 in assay [2].

For CATACA, the binding signal in the assay with SALL4 ZFC4 WT (HT-SELEX) was 1.36 ± 0.0385 fold-change vs cycle 0; in assay [1], 1.37 ± 0.0315 fold-change vs cycle 0; in assay [2], 1.32 ± 0.0664 fold-change vs cycle 0.

As for CACCTG, the binding signal with SALL4 ZFC4 WT (HT-SELEX) was 0.456 ± 0.0357 fold-change vs cycle 0; in assay [1], 0.549 ± 0.0259 fold-change vs cycle 0; in assay [2], 0.631 ± 0.0331 fold-change vs cycle 0.

For the sequence ATCTGA, the binding signal in the assay with SALL4 ZFC4 WT (HT-SELEX) was 1.33 ± 0.0639 fold-change vs cycle 0; in assay [1], 1.39 ± 0.0686 fold-change vs cycle 0; in assay [2], 1.35 ± 0.119 fold-change vs cycle 0.

AGGTTG: the binding signal worked out at 0.791 ± 0.0234 fold-change vs cycle 0 with SALL4 ZFC4 WT (HT-SELEX), 0.894 ± 0.0252 fold-change vs cycle 0 in assay [1] and 0.945 ± 0.0127 fold-change vs cycle 0 in assay [2].

On to CATATG, for which the binding signal was found to be 1.44 ± 0.156 fold-change vs cycle 0 with SALL4 ZFC4 WT (HT-SELEX), 1.37 ± 0.112 fold-change vs cycle 0 in assay [1] and 1.32 ± 0.0777 fold-change vs cycle 0 in assay [2].

ACAGAG: the binding signal worked out at 0.763 ± 0.0507 fold-change vs cycle 0 with SALL4 ZFC4 WT (HT-SELEX), 0.916 ± 0.013 fold-change vs cycle 0 in assay [1] and 0.96 ± 0.0385 fold-change vs cycle 0 in assay [2].

As to CGGAAC, the binding signal in the assay with SALL4 ZFC4 WT (HT-SELEX) came out at 0.339 ± 0.0284 fold-change vs cycle 0; in assay [1] it was 0.417 ± 0.0399 fold-change vs cycle 0; in assay [2] it was 0.524 ± 0.0677 fold-change vs cycle 0.

As for CTTGTA, the results for the binding signal (with SALL4 ZFC4 WT (HT-SELEX); in assay [1]; in assay [2]) were 1.27 ± 0.0539 fold-change vs cycle 0, 1.44 ± 0.0511 fold-change vs cycle 0 and 1.33 ± 0.0845 fold-change vs cycle 0, respectively.

In the case of AGTGTG, the binding signal in the assay with SALL4 ZFC4 WT (HT-SELEX) came out at 0.745 ± 0.0331 fold-change vs cycle 0; in assay [1], 0.85 ± 0.0147 fold-change vs cycle 0; in assay [2] it was 0.909 ± 0.0296 fold-change vs cycle 0.

Regarding ATAGCG, the binding signal with SALL4 ZFC4 WT (HT-SELEX) came to 0.516 ± 0.00601 fold-change vs cycle 0; in assay [1] it was 0.55 ± 0.0156 fold-change vs cycle 0; in assay [2] it was 0.681 ± 0.0378 fold-change vs cycle 0.

For the sequence CTATGA, the results for the binding signal (with SALL4 ZFC4 WT (HT-SELEX); in assay [1]; in assay [2]) were 1.49 ± 0.114 fold-change vs cycle 0, 1.43 ± 0.0544 fold-change vs cycle 0 and 1.42 ± 0.104 fold-change vs cycle 0, respectively.

For ATGGTG, the binding signal came to 0.792 ± 0.0243 fold-change vs cycle 0 in the assay with SALL4 ZFC4 WT (HT-SELEX), 0.882 ± 0.0384 fold-change vs cycle 0 in assay [1] and 0.941 ± 0.0443 fold-change vs cycle 0 in assay [2].

For the sequence ACTTTC, the figures for the binding signal (with SALL4 ZFC4 WT (HT-SELEX); in assay [1]; in assay [2]) were 1.28 ± 0.0405 fold-change vs cycle 0, 1.42 ± 0.0806 fold-change vs cycle 0 and 1.37 ± 0.0709 fold-change vs cycle 0, respectively.

For the sequence ACAAGA, the binding signal with SALL4 ZFC4 WT (HT-SELEX) was 1.29 ± 0.0493 fold-change vs cycle 0; in assay [1] it was 1.52 ± 0.0767 fold-change vs cycle 0; in assay [2], 1.39 ± 0.105 fold-change vs cycle 0.

Turning to CATACC, the results for the binding signal (in the assay with SALL4 ZFC4 WT (HT-SELEX); in assay [1]; in assay [2]) were 0.854 ± 0.0198 fold-change vs cycle 0, 0.927 ± 0.0242 fold-change vs cycle 0 and 0.944 ± 0.0221 fold-change vs cycle 0, respectively.

In the case of CAAGAC, the binding signal with SALL4 ZFC4 WT (HT-SELEX) was determined as 0.74 ± 0.0108 fold-change vs cycle 0; in assay [1], 0.856 ± 0.0182 fold-change vs cycle 0; in assay [2] it was 0.905 ± 0.036 fold-change vs cycle 0.

In the case of TGGTAA, the binding signal with SALL4 ZFC4 WT (HT-SELEX) came to 1.41 ± 0.0525 fold-change vs cycle 0; in assay [1], 1.47 ± 0.055 fold-change vs cycle 0; in assay [2], 1.4 ± 0.0814 fold-change vs cycle 0.

For GCATAC, the binding signal in the assay with SALL4 ZFC4 WT (HT-SELEX) turned out to be 0.665 ± 0.00696 fold-change vs cycle 0; in assay [1] it was 0.738 ± 0.0335 fold-change vs cycle 0; in assay [2], 0.819 ± 0.0421 fold-change vs cycle 0.

For the sequence CCCGTA, the values for the binding signal (with SALL4 ZFC4 WT (HT-SELEX); in assay [1]; in assay [2]) were 0.415 ± 0.0258 fold-change vs cycle 0, 0.477 ± 0.0181 fold-change vs cycle 0 and 0.557 ± 0.0362 fold-change vs cycle 0, respectively.

As for TAACGA, the figures for the binding signal (in the assay with SALL4 ZFC4 WT (HT-SELEX); in assay [1]; in assay [2]) were 1.27 ± 0.0588 fold-change vs cycle 0, 1.31 ± 0.0864 fold-change vs cycle 0 and 1.26 ± 0.0862 fold-change vs cycle 0, respectively.

As for CTTCTA, the results for the binding signal (with SALL4 ZFC4 WT (HT-SELEX); in assay [1]; in assay [2]) were 1.36 ± 0.0301 fold-change vs cycle 0, 1.53 ± 0.0956 fold-change vs cycle 0 and 1.4 ± 0.104 fold-change vs cycle 0, respectively.

For AGTTAG, the binding signal in the assay with SALL4 ZFC4 WT (HT-SELEX) turned out to be 1.428 ± 0.0117 fold-change vs cycle 0; in assay [1] it was 1.56 ± 0.0647 fold-change vs cycle 0; in assay [2], 1.46 ± 0.0871 fold-change vs cycle 0.

CTTGCC: the binding signal was 0.3123 ± 0.00236 fold-change vs cycle 0 with SALL4 ZFC4 WT (HT-SELEX), 0.384 ± 0.0251 fold-change vs cycle 0 in assay [1] and 0.501 ± 0.0709 fold-change vs cycle 0 in assay [2].

As to CGAACC, the values for the binding signal (with SALL4 ZFC4 WT (HT-SELEX); in assay [1]; in assay [2]) were 0.34 ± 0.0157 fold-change vs cycle 0, 0.416 ± 0.00929 fold-change vs cycle 0 and 0.549 ± 0.0764 fold-change vs cycle 0, respectively.

Turning to GGCTTA, the binding signal with SALL4 ZFC4 WT (HT-SELEX) was 0.5567 ± 0.00529 fold-change vs cycle 0; in assay [1], 0.656 ± 0.0181 fold-change vs cycle 0; in assay [2], 0.763 ± 0.0358 fold-change vs cycle 0.

Turning to ACATAG, the binding signal with SALL4 ZFC4 WT (HT-SELEX) was determined as 1.3 ± 0.0172 fold-change vs cycle 0; in assay [1] it was 1.35 ± 0.0801 fold-change vs cycle 0; in assay [2], 1.34 ± 0.0894 fold-change vs cycle 0.

For the sequence AAACTA, the binding signal with SALL4 ZFC4 WT (HT-SELEX) worked out at 1.88 ± 0.106 fold-change vs cycle 0; in assay [1] it was 1.85 ± 0.13 fold-change vs cycle 0; in assay [2], 1.68 ± 0.169 fold-change vs cycle 0.

The values are drawn from publication PMC9838217, “Structure of SALL4 zinc finger domain reveals link between AT-rich DNA binding and Okihiro syndrome”.
